Source: PubChem
A selection: hits, their analogues and other compounds. The true share with any hit is near 2.3%.
Giardia kill = Giardia lamblia killing | Giardia lamblia trophozoite viability | activity change, % at 7.66 µM, hits read low | 340,000 compounds, 0.15% hits; in the data active = activity change below about -80%; inconclusive = between about -30% and that limit;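 also: parasites exposed to compound for two days anaerobically before the ATP read; % is scaled to controls: 0 for no effect and ±100 for the full control effect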
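Compounds were tested on trophozoites seeded at 100 cells/well and held 48 hrs at 37 deg C anaerobically. An ATP-based luminescent kit measured the remaining live cells.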
Nrf2 block = Nrf2 pathway inhibition | A549 ARE-Fluc reporter, luciferase luminescence, 18-24 h | Potency, µM (top dose mostly 46 µM), for inactives: top-dose activity change, negative = inhibition, actives largely listed as inhibitors | 360,000 compounds, 2.1% hits | AID 504444; also: potency is read from the fitted curve at half-maximal effect; % is scaled to controls: 0 for no effect and ±100 for the full control effect; nearly all actives have a fitted effect of over 60% in size
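In this cell-based qHTS, ARE-driven firefly luciferase in A549 cells reports Nrf2 activity; the luminescent signal after BugLite lysis is the measured value, with a prior CellTiter-Fluor read for cell health.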
A549 viability = kills or reduces viability of A549 cells in Nrf2 counter-screen. A549 ARE-Fluc cells, CellTiter-Fluor viability, 18-24 h. AID 504648. Potency, µM (doses to about 46 µM), for the others: top-dose activity change, negative = cytotoxicity, most hits filed as inhibitors. 390,000 compounds, 0.16% hits; also: potency is read from the fitted curve at half-maximal effect; % is scaled to controls: 0 for no effect and ±100 for the full control effect
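Cytotoxicity counterscreen: CellTiter-Fluor fluorescence was measured in A549 ARE_Fluc cells after 18-24 h of compound exposure in a concentration series. The subsequent BugLite luminescent read reports ARE-luciferase activity.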
mIDH1 inhibitor = blocks human mutant IDH1 R132H enzyme; IDH1-R132H enzyme, NADPH consumption, diaphorase/resazurin fluorescence; Potency, µM (series often up to 76.6 µM), for inactives: top-dose activity change, negative = inhibition, most hits filed as inhibitors; 390,000 compounds, 0.093% hits; also: potency is read from the fitted curve at half-maximal effect; % is scaled to controls: 0 for no effect and ±100 for the full control effect; nearly all actives have a fitted effect of over 65% in size
Target sequence (O75874 whole entry R132H, stated change not applied): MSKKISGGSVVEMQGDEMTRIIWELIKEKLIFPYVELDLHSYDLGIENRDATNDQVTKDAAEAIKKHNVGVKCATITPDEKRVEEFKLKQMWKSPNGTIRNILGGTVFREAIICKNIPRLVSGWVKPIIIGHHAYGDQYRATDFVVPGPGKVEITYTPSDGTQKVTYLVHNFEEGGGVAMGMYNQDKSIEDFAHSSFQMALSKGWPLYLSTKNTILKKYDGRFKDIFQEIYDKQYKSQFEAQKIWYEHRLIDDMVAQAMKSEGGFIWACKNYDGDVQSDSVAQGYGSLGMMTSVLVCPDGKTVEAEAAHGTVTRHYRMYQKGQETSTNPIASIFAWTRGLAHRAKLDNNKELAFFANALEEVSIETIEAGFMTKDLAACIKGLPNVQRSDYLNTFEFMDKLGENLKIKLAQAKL
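IDH1-R132H (0.5 ug/mL dispensed) in pH 7.5 Tris buffer was preincubated 30 min with compound, then given a substrate mix of 0.016 mM NADPH and 2 mM alpha-KG for 80 min at room temperature; remaining NADPH was read by diaphorase/resazurin fluorescence.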
Nrf2 activator = activators of Nrf2 (ARE) signaling; AREc32 ARE-luciferase reporter (MCF7-derived line), luminescence, 24 h; Potency, µM (series often up to 46.1 µM), inactives show top-dose activation, most hits filed as activators; 410,000 compounds, 0.31% hits; AID 624171; also: potency is read from the fitted curve at half-maximal effect; % of control where 0% means no effect; nearly all actives have a fitted effect of over 65% in size
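AREc32 cells carrying an ARE-driven firefly luciferase, 1000 cells/well in OPTI-MEM with 5% FBS, dosed after overnight attachment and incubated 24 hr at 37 deg C. Steady-Glo luminescence read after 30 min at RT.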
Apoferritin bind = candidate novel general anesthetic via apoferritin binding; Potency, µM (titrated, usually from 77.5 µM), inactives show at the highest dose activity change, negative = displacement, most hits filed as inhibitors; AID 485281; 350,000 compounds, 0.074% hits; apoferritin/1-aminoanthracene competitive binding, fluorescence; P02791; also: potency is read from the fitted curve at half-maximal effect; % is scaled to controls: 0 for no effect and ±100 for the full control effect; nearly all actives have a fitted effect of over 20% in size
Target sequence (P02791 2-175 limits assumed): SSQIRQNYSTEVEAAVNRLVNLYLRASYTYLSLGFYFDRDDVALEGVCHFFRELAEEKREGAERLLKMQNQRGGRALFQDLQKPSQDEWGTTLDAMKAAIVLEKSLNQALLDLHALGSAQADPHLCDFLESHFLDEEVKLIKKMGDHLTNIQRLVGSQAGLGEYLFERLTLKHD
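Probe: 1-aminoanthracene (50% saturated, PBS). Protein: horse-spleen apoferritin, 10 uM. Incubation: 10 min, room temperature. Detection: 380 nm excitation, 535 nm emission. Analysis: normalized response, four-parameter Hill.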
* = called active by the depositor; i = inactive; u = inconclusive; x = no result given; [ ] = another dose, or the depositor's remark. Unless noted, calls follow the shape of the dose curve; as a rule, active = well fitted curve in the direction sought with a large enough effect; inconclusive = small, poorly fitted or top-dose-only effect, or another doubt; inactive = no such curve, though single readings can be large; an effect the other way counts as inactive or inconclusive.

SMILES | Giardia kill | Nrf2 block | A549 viability | mIDH1 inhibitor | Nrf2 activator | Apoferritin bind
C=C(C)[C@H]1C2C(=O)O[C@H]1[C@H]1OC(=O)[C@@]34O[C@@H]3C[C@]2(O)[C@@]14C | x | x | x | x | x | 4%
CN(C)CCN(C)CCc1ccc(Cl)c(Cl)c1 | x | x | x | x | x | -3%
O=c1[nH]c(O)c(N=Nc2ccc(Cl)c(S(=O)(=O)Nc3ccccc3Cl)c2)c(=O)[nH]1 | -3 | u | -8% | 2% | u | x
CCCn1cc(S(=O)(=O)c2ccc(OC)cc2)c(=O)c2cc(F)c(N3CCCCCC3)cc21 | x | u | -16% | -16% | 0% | -14%
CC[C@@]1(O)C(=O)OCc2c1cc1n(c2=O)Cc2cc3cc(O)ccc3nc2-1 | x | x | x | x | x | 514%
Cc1ccc(N2CCN(C(=O)C3CCC(CNS(=O)(=O)c4ccc(Br)s4)CC3)CC2C)cc1 (configuration not stated) | x | 9.2µM* | 1% | 1% | 4% | -12%
COC1CCC(OC2CC(C3(C)CCC4(CC(O)C(C)C(C(C)/C=C(\C)C(=O)C(C)CC(C)C(=O)O)O4)O3)OC3(OC(C4OC(O)(CO)C(C)CC4C)CC3C)C2C)OC1C (configuration not stated) | 26 | 0.41µM* | 0.65µM* | -3% | 8% | x
Cc1ccc(-c2nnc(Nc3ccc(Br)cc3)c3ccccc23)cc1S(=O)(=O)NCc1nc2ccccc2[nH]1 | x | u | -14% | -31% | 11% | 125%
Cc1ccsc1C(=O)C1CCCN(Cc2cnc(N(C)C)s2)C1 (configuration not stated) | x | x | x | x | x | -18%
CCc1ccccc1NC(=O)CN1CCN(C(=O)COc2ccccc2C#N)CC1 | -9 | -8% | -1% | 5% | 0% | x
COC(=O)C1=C(c2ccc(OCc3ccccc3)cc2)C[C@@H]2CC[C@H]1N2C(=O)NCc1cccc(C(F)(F)F)c1 | -26 | u | -13% | 6% | 5% | x
COC(=O)C1=C(c2ccc(F)cc2OCc2ccccc2)C[C@@H]2CC[C@H]1N2C(=O)NCc1ccccc1 | u | 16µM* | u | 13% | 1% | x
O=c1c2ccccc2nc(/C=C/c2ccc([N+](=O)[O-])o2)n1-c1ccc(O)cc1 | -85* | u | u | 6% | u | -9%
CCC(=NCCO)c1c(O)n(C2CCCCC2)c(=O)[nH]c1=O | -2 | 0% | -5% | -1% | 1% | -8%
CC(=O)N1c2ccc(S(=O)(=O)NCC3CCC(C(=O)Nc4cc(C)cc(C)c4)CC3)cc2CC1C (configuration not stated) | x | 21µM* | -2% | -16% | 4% | -2%
O=C1/C(=C/c2ccccc2)C[C@@]2(O)[C@H]3Cc4ccc(O)c5c4[C@@]2(CCN3CC2CC2)C1O5 (some centres not stated) | -18 | 12µM* | u | 2% | -4% | x
CC1=CC(=C2C(=O)NC(=S)NC2=O)C=C(C(F)(F)F)N1Cc1ccccc1 | 4 | u | 15µM* | 11% | 0% | -12%
CNC(=O)c1cccn(Cc2cc(C(F)(F)F)cc(C(F)(F)F)c2)c1=O | -13 | 5.2µM* | -19% | 6% | 7% | -13%
CCOc1cccc(=NC2CCCCC2)c2c(C)n(C)c(C)c12 | -14 | 16µM* | u | 18% | 7% | -4%
COc1cccc(N2CCN(c3c4c(nc5nncn35)CCC4)CC2)c1 | x | 16µM* | -16% | x | 0% | 7%
CN(C)c1ccc(CN2CCc3nc(N4CCN(c5ccccn5)CC4)ncc3C2)cc1 | x | x | -27% | 1% | -1% | 40%
O=c1ccc2cc(O[C@H]3OC(CO)C(O)C(O)C3O)c(O)cc2o1 (some centres not stated) | x | x | x | x | x | i
CCN(CC)C(=O)N[C@H]1C=C2c3cccc4[nH]cc(c34)C[C@@H]2N(C)C1 | x | x | x | x | x | 7%[29.3 µM]
COC1C(O)C(C)O[C@H](OC2CC[C@@]3(C=O)C4CC[C@]5(C)C(C6=CC(=O)OC6)CC[C@@]5(O)C4CC[C@@H]3C2)C1O (some centres not stated) | x | x | x | x | x | 3%
CNC(=O)Oc1ccc2c(c1)[C@@]1(C)CCN(C)C1N2C (some centres not stated) | x | x | x | x | x | 3%
SMILES | Giardia kill | Nrf2 block | A549 viability | mIDH1 inhibitor | Nrf2 activator | Apoferritin bind
Cc1c2ccncc2c(C)c2c1[nH]c1ccccc12 | 13 | 7.3µM* | u | 6% | 5% | -2%
Cn1ncnc2c(=O)n(C)c(=O)nc1-2 | -88* | 0.18µM* | 0.46µM* | 28% | -5% | -9%
COC(=O)C(O)C(O)(CCC(C)C)C(=O)OC1C(OC)=CC23CCCN2CCc2cc4c(cc2C13)OCO4 (configuration not stated) | x | x | x | x | x | -1%
ClC1=C(Cl)C(Cl)(C2(Cl)C(Cl)=C(Cl)C(Cl)=C2Cl)C(Cl)=C1Cl | x | x | x | x | x | -8%
COC(=O)C1=C(c2ccc(-c3ccccc3)c(F)c2)C[C@@H]2CC[C@H]1N2C(=O)NCc1ccco1 | -1 | 15µM* | -19% | -1% | 0% | x
O=[N+]([O-])c1ccc(C(c2ccc([N+](=O)[O-])cc2)c2ccc([N+](=O)[O-])cc2)cc1 | 2 | 23µM* | -24% | 0% | 6% | x
O=C1NC2C(=CC(O)C(O)C2O)c2cc3c(cc21)OCO3 (configuration not stated) | -5 | 2.1µM* | u | 5% | -2% | x
COc1ccc(C(=O)Nc2sc3c(c2C(=O)O)CC(C)(C)OC3)cc1 | -5 | 8.2µM* | -20% | 19% | 0% | -4%
Cc1ccc(-c2nc3c(=O)n(C)c(=O)nc-3n(C)n2)cc1 | -95* | 3.3µM* | 2.9µM* | x | x | x
C=C(C)[C@@]12OC3(c4ccccc4)O[C@@H]1[C@@H]1[C@@H]4O[C@]4(CO)[C@@H](O)[C@]4(O)C(=O)C(C)=C[C@H]4[C@@]1(O3)[C@H](C)[C@H]2OC(=O)/C=C/C=C/c1ccccc1 | x | x | x | x | x | -21%
COC(=O)C1=C(c2ccc(F)cc2OCc2ccccc2)C[C@@H]2CC[C@H]1N2C(=O)NCc1ccc(C(F)(F)F)cc1 | 0 | 18µM* | -9% | -14% | 5% | x
COC(=O)C1=C(c2ccccc2OCc2ccccc2)C[C@@H]2CC[C@H]1N2C(=O)NCc1ccc(C(F)(F)F)cc1 | 32 | 16µM* | -13% | 2% | -1% | x
Cn1cc2c([N+](=O)[O-])cc([N+](=O)[O-])cc2n1 | x | x | x | x | x | -9%
C[n+]1c(-c2ccccc2)c2cc(N)ccc2c2ccc(N)cc21 | 10 | 1.8µM* | u | 15% | -3% | u
